The panel holds about 83,000 compounds, 20% with a hit somewhere; the sample as a whole holds those more often.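 Single-concentration screen, 48 h exposure, 96-well plates. Endpoint: percent growth. Below 10 = active.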 Values without a mark were called inactive. The source made the active and inactive calls.
Columns and labels:
Test in all cases: NCI-60 one-dose screen, 48 h (100 = growth as untreated, 0 = no growth, -100 = all killed)
Settings in all cases: 10 µM unless noted
[1] = tested on: SR leukemia
[2] = tested on: RPMI-8226 leukemia
[3] = tested on: OVCAR-8 ovarian
[4] = tested on: OVCAR-5 ovarian
[5] = tested on: OVCAR-4 ovarian
[6] = tested on: SK-OV-3 ovarian
[7] = tested on: IGROV1 ovarian
[8] = tested on: OVCAR-3 ovarian
[9] = tested on: HS 578T breast
[10] = tested on: NCI/ADR-RES ovarian
[11] = tested on: T-47D breast
[12] = tested on: BT-549 breast
[13] = tested on: MDA-MB-435 melanoma
[14] = tested on: SW-620 colon
[15] = tested on: MCF7 breast
[16] = tested on: HCT-116 colon
[17] = tested on: HCC-2998 colon
[18] = tested on: KM12 colon
[19] = tested on: MDA-MB-468 breast

| SMILES | growth [1] | growth [2] | growth [3] | growth [4] | growth [5] [%] | growth [6] | growth [7] [%] | growth [8] | growth [9] [%] | growth [10] | growth [11] | growth [12] | growth [13] | growth [14] | growth [15] | growth [16] | growth [17] | growth [18] | growth [19] |
| --- | --- | --- | --- | --- | --- | --- | --- | --- | --- | --- | --- | --- | --- | --- | --- | --- | --- | --- | --- |
| N#Cc1c(NC(=O)N2CCOCC2)n(-c2ccc(OC(F)(F)F)cc2)c2cc(F)ccc12 | 80% | 57.9% | 99.1% | 88.2% | 87 | 120% | 105 | 111% | 102 | 80.5% | 77.4% | 139% | 92.4% | 110% | 89% | 80.5% | 110% | 92.5% | 89.1% |
| O=C(Nc1ccc(-c2ccc3c(c2)NC(=O)/C3=C\c2ccc[nH]2)cc1)Nc1ccc(Cl)c(C(F)(F)F)c1 | 6.31% (active) | 30.3% | 50.5% | 51.2% | 28.9 | 68.3% | 61.7 | 29.1% | 39 | 51.7% | 16.5% | 5.89% (active) | 3.54% (active) | 27.6% | 3.21% (active) | 2.62% (active) | 48.4% | 22.3% | -18.4% (active) |
| Cc1cc(C)c2[nH]c(=O)c(C(c3nnnn3Cc3ccc4c(c3)OCO4)N3CCN(C)CC3)cc2c1 (configuration not stated) | 96.9% | 100% | 114% | 108% | 108 | 111% | 111 | 122% | 108 | 108% | 112% | 106% | 106% | 110% | 101% | 105% | 121% | 105% | 113% |
| N/C(=N\c1nc2ccccc2s1)NC(=O)Nc1ccccc1[N+](=O)[O-] | 13.6% | 2.19% (active) | -18.8% (active) | 10.9% | 34.9 | 2.97% (active) | 20.2 | -7.53% (active) | 41.5 | -11.3% (active) | 34.1% | 10.5% | -45.1% (active) | 31% | 12.8% | 0.0336% (active) | 8.25% (active) | 1.31% (active) | -0.807% (active) |
| O=C1/C(=C/c2cccc3c2OCO3)Cc2c(F)cc(Br)cc21 | 104% | 106% | 113% | 109% | 105 | 113% | 110 | 98.6% | 115 | 108% | 95.2% | 123% | 104% | 114% | 84.2% | 104% | 117% | 110% | 105% |
| C=CC(=O)Nc1ccc(C(=O)/C=C/c2ccc(N(C)C)cc2)c(O)c1 | 2.78% (active) | 6.01% (active) | -8.4% (active) | 7.71% (active) | 39 | 11.7% | 15.8 | -18.3% (active) | 21.7 | 15.3% | 9.74% (active) | -45.7% (active) | -3.66% (active) | 1.21% (active) | 10.7% | -52.6% (active) | -53.2% (active) | -64.4% (active) | -19.8% (active) |
| Cc1cn(-c2cc(NC(=O)c3ccc(C)c(-n4cc(-c5cnc6cccnn56)nn4)c3)cc(C(F)(F)F)c2)cn1 | 23.2% | 53.9% | 92.4% | 58.3% | 100 | 124% | 88.7 | 124% | 108 | 94.5% | 94.6% | 158% | 57.7% | 84.9% | 98.6% | 53.2% | 82.2% | 54.9% | 99.1% |
| N#Cc1ccc(C(=O)CSc2nc3c(c(Nc4ccc(S(N)(=O)=O)cc4)n2)CCC3)cc1 | 58.9% | 79.2% | 3.1% (active) | 70.8% | 43.9 | 67.2% | 15.8 | 97.1% | 26.1 | 53% | 71.7% | 83.3% | 86.6% | 47.8% | 19.2% | 15.7% | 15.8% | 64.2% | 60.4% |
